Screening results: PubChem BioAssay, National Center for Advancing Translational Sciences (NCATS)
Shown are actives, neighbours in structure and some others; about 7.1% of the full set was active somewhere.
ELG1 repair inh: qHTS screen for small molecules that inhibit ELG1-dependent DNA repair in human embryonic kidney (HEK293T) cells expressing luciferase-tagged ELG1; Potency, µM (doses to about 46.1 µM), for inactives: at the top dose activity change, negative = inhibition, most hits filed as inhibitors; hit rate 2.3% among 330,000; AID 504467, 2011; HEK293T ELG1-luciferase reporter, luminescence, 16 h; DNA damage induced by 5-fluorouridine; further: on the % scale 0 is the no-effect control and ±100 the full control effect; nearly all actives have a fitted effect of over 55% in size
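HEK293T cells expressing luciferase-tagged ELG1 (2,000/well) received 5-Fluorouridine plus compound or DMSO for 16 hr at 37 °C. Luciferase was read by ONE-Glo luminescence after 30 min at room temperature.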
SW480 rereplic: A quantitative high throughput screen for small molecules that induce DNA re-replication in SW480 colon adenocarcinoma cells | Potency, µM (highest dose often 46.1 µM), without a hit: at the top dose re-replication activation, most hits filed as activators | SW480 DNA re-replication, Hoechst DNA content imaging, 48 h | AID 624297, 2012 | hit rate 1.8% among 340,000; further: % of control where 0% means no effect; nearly all actives have a fitted effect of over 55% in size
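SW480 cells exposed to compounds for 48 hr at 37 C, 5% CO2, then Hoechst-stained 40 min. Nuclear DNA content imaged by fluorescence scanning (405 nm excitation, 500-530 nm emission); re-replication scored as increased high-intensity nuclei.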
ELG1 genotoxic: qHTS screen for small molecules that induce genotoxicity in human embryonic kidney (HEK293T) cells expressing luciferase-tagged ELG1; HEK293T ELG1-luciferase reporter, luminescence, 16 h; Potency, µM (doses to about 46 µM), without a hit: top-dose activity change, positive = activation, usual class: activators; hit rate 1.3% among 330,000; further: % of control where 0% means no effect; nearly all actives have a fitted effect of over 60% in size
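After overnight (16 hr) compound treatment at 37 °C, ELG1-luciferase HEK293T cells were lysed with ONE-Glo; luminescence quantified 30 min later at room temperature.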
A-T KAP1 phos: qHTS Assay for Identifying a Potential Treatment of Ataxia-Telangiectasia | F2112 A-T fibroblasts, KAP-1 phosphorylation AlphaLISA; neocarzinostatin DNA damage 30 min before lysis | Potency, µM (doses to about 57.5 µM), inactives show at the top dose activation, most hits filed as activators | hit rate 0.19% among 320,000; further: % of control where 0% means no effect; nearly all actives have a fitted effect of over 45% in size
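hTERT-immortalized A-T patient fibroblasts (F2112), 500 cells/well in OPTI-MEM, 1% FBS, got compounds for 60 min, then NCS for 30 min at 37C. Lysates were then assayed for phospho-KAP-1 by AlphaLISA (anti-pKAP1 donor, anti-KAP1 acceptor beads), 6 hr at 25C.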
p53 reactivator: qHTS assay for re-activators of p53 using a Luc reporter; hit rate 0.063% among 320,000; Potency, µM (highest dose often 92.2 µM), without a hit: at the highest dose activity change, positive = activation, actives largely listed as activators; AID 504706, 2011; H1299 p53-A138V BP100-luciferase reporter, luminescence, 24 h; further: % of control where 0% means no effect; nearly all actives have a fitted effect of over 45% in size
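H1299 (p53-null), stable ts p53-A138V + BP100-Luc; 1000 cells/well, Opti-MEM/10% FBS; cpd 4 pt, 1:5; 24 h, 37 deg C, 5% CO2; detection reagent 10 min RT; luminescence.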
MCF10A rerep: A quantitative high throughput screen for small molecules that induce DNA re-replication in MCF 10a normal breast cells; MCF 10A DNA re-replication, Hoechst nuclear intensity, 48 h; Potency, µM (titrated, usually from 46.1 µM), for the others: top-dose activity, positive = re-replication, usual class: activators; hit rate 2.9% among 350,000; further: % of control where 0% means no effect; nearly all actives have a fitted effect of over 50% in size
Starred values were filed as active, the others as inactive; ? = inconclusive; . = not tested or not shown; [ ] = another dose, or the depositor's remark. The call rests on the fitted dose curve; in most records, active means well fitted curve in the direction sought with a large enough effect; inconclusive means small, poorly fitted or top-dose-only effect, or another doubt; inactive means no such curve, though single readings can be large; an effect the other way counts as inactive or inconclusive. Potency means the concentration at half of the fitted maximal effect.

SMILES	ELG1 repair inh	SW480 rereplic	ELG1 genotoxic	A-T KAP1 phos	p53 reactivator	MCF10A rerep
CCOc1ccc(NS(=O)(=O)c2ccc(OCC)c3ncccc23)cc1	?	20.6µM*	11.4%	3.0%	3.1%	?
CCCc1ccc(-c2cc(N)n[nH]2)cc1	?	-0.3%	16.4µM*	.	6.6%	2.8%
CCCCCCc1cc2cc(C(=O)OCC)c(=O)oc2cc1O	-36.4%	1.3µM*	-4.7%	1.2%	-3.7%	?
CCC(C)NC(=S)N(CCc1ccccc1)Cc1cc2cc(OC)c(OC)cc2[nH]c1=O (configuration not stated)	6.51µM*	2.0%	-6.1%	1.0%	-16.5%	5.9%
COC(=O)C1=C(C)NC(=S)NC1c1ccc(-c2cccc(Cl)c2)o1 (configuration not stated)	?	18.4µM*	-2.4%	-3.3%	11.4%	?
CCN(CC)CC(O)c1ccc2ccc3ccc(O)cc3c2c1 (configuration not stated)	.	?	.	.	.	5.0%
COc1ccc(N2CCN(C(=O)NC(=O)c3ccccc3)CC2)cc1	-4.2%	-4.9%	8.2%	-3.0%	-4.7%	4.8%
Cc1ccc(NNC(=O)c2ccno2)c(C)c1	13µM*	11.7%	6.5%	-0.6%	6.8%	?
CCOc1ccccc1C(=O)Nc1ccsc1C(=O)OC	?	5.8µM*	-6.6%	15.6%	1.1%	7.31µM*
COc1ccccc1OCCNC(=O)c1ccc2c(c1)OCCO2	?	1.7%	?	-6.3%	24.3%	-0.4%
O=C(NC(=S)N(CCO)Cc1ccccc1)c1cc(Br)ccc1Cl	16.2%	-496.1%[1.84 µM]	-1.6%	-2.4%	4.1%	-3.7%
CN(Cc1ccccc1)C(=O)c1ccc(NC(=O)Cc2cccc(NC(=O)C3CCCN(C(=O)C4CCCCC4)C3)c2)cc1 (configuration not stated)	14.6µM*	19.0%	-3.8%	-7.9%	15.2%	?
CC1CCCN(C(=O)Cc2cccc3ccccc23)C1 (configuration not stated)	19.2%	-1.0%	15.2%	11.7%	13.3%	0.2%
COc1ccc(NC(=O)Nc2nccs2)cc1	?	11.6µM*	?	-1.3%	?	?
O=C(COc1ccc(Br)cc1Br)NC(=S)Nc1cccc(CO)c1	?	-230.9%	7.31µM*	-0.1%	?	-3.1%
Cc1nc(-c2cccc(NC(=O)C3CCCCC3)c2)cs1	?	0.5%	-1.1%	6.6%	-2.6%	7.2%
Oc1ccccc1Nc1nc(NCc2ccccc2)c2ccccc2n1	?	16.0%	-13.5%	2.4%	1.6%	16.4µM*
CC(C)/C=C/CN1CCCC(N2CCN(c3cccc(Cl)c3)CC2)C1 (configuration not stated)	5.4%	?	-3.5%	2.0%	.	?
COc1ccc2c(=O)c(N3C(=O)c4ccccc4C3=O)coc2c1	?	-8.4%	5.8%	3.8%	3.4%	20.7%
CN1CCN(c2nnc(-c3ccccc3)c(-c3ccccc3)n2)CC1	-5.5%	-1.5%	-5.5%	-6.4%	0.8%	-2.5%
O=C(COC(=O)CCC(=O)c1ccc(F)cc1)Nc1cccc(S(=O)(=O)N2CCOCC2)c1	2.3%	-2.2%	-0.1%	2.8%	0.3%	-1.3%
